Several values for one entry are separate records, joined by “and”; a condition that tells them apart may be missing. Equal entries are not always repeated. Inconclusive results are not listed. Some compounds were tested as several samples or in several runs, with calls that do not always agree. Activity calls are given as the source filed them. Unless noted, the call rests on the fitted dose curve.

The target of the first assay is Nuclear receptor ROR-gamma (Homo sapiens) (UniProt P51449). Put plainly: qHTS assay to identify small molecule antagonists of the retinoid-related orphan receptor gamma (ROR-gamma) signaling pathway (AID 1159521; active means well fitted inhibition curve with a large enough effect in the repeat runs;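 further: CHO cells with doxycycline inducible ROR-gamma driving an RORE luciferase reporter; top concentration of the series differs between compounds; on the % scale 0 is the no-effect control and ±100 the full control effect; nearly all actives have a fitted effect of over 50% in size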). The following applies: Tet-on RORgamma CHO cells, RORE-luciferase, 16 h; series mostly up to 92.4 µM; activity change, negative = inhibition: at the top concentration. The procedure, abridged:
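Screening format: cell-based luciferase reporter in CHO cells with doxycycline-inducible RORγ. Compound pre-exposure lasts 2 h, doxycycline is 1 uM final, induction runs 16 h at 37 C, and ONE-Glo luminescence is read.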
In general terms: In qHTS, concentration-response curves come from the screen itself.
With `Cc1cccc2sc3nncn3c12`, the “activity change, negative = inhibition” value is 12.8% (inactive). Consider `C/C(=N\NC(=O)Nc1cc(F)cc(F)c1)c1ncccc1C(=O)O`, for which the Potency result is “inactive”.

On to `CNC(=O)O/N=C(/CSC)C(C)(C)C`, for which the “activity change, negative = inhibition” value is 0.298% (inactive). Still for that read-out and setting: in the case of `COC(=O)c1ccc(CBr)cc1` it was 125% (inactive); in that of `CCN(CC)C1CCCCC1`, 7.96% (inactive); in that of `CC(C)(N)Cc1ccccc1Cl`, -3.93% [at 42.5 µM] (inactive). Same read-out and setting: in the case of `CC#Cc1cc(C)nc(Nc2ccccc2)n1` it was -4.14% (inactive). Take `CON(C)C(=O)Nc1ccc(Br)cc1`: the “activity change, negative = inhibition” value is 50.9% (inactive). Turning to `CC1NCCOC1c1ccccc1` (centres undefined), the “activity change, negative = inhibition” value is 2.02% [at 42.5 µM] (inactive).

Test system in another assay: not listed separately
Put plainly: qHTS assay to identify small molecule agonists of the AP-1 signaling pathway - cell viability counter screen (AID 1159525). Further: nearly all actives have a fitted effect of over 55% in size. Further: potency means the concentration at half of the fitted maximal effect. The note with it: ME-180 AP-1-bla cells viability, ATP luminescence, 5 h; series mostly up to 76.8 µM; viability change, negative = cytotoxic: at the top concentration. The procedure, abridged:
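Intracellular ATP by Cell Titer Glo luminescence (30 min, RT) in the same ME-180 AP-1-bla wells after the 5 h compound exposure at 37 °C. Normalised to tetra n-octyl ammonium bromide and DMSO controls.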
For `O=C1CC(=O)NC(=O)N1`, the “viability change, negative = cytotoxic” value is -7.76% (inactive). On the same count and under the same terms, in the case of `CC(C)[N+](C)(CCC(C(N)=O)(c1ccccc1)c1ccccc1)C(C)C` it was 4.62% [at 35.3 µM] (inactive); in that of `S=C=S`, 1.58% (inactive); in that of `Cn1c(CCCC(=O)O)nc2cc(N(CCCl)CCCl)ccc21`, 1.66% [at 35.3 µM] (inactive). Still for that read-out and setting: in the case of `CCSC(=O)Cl` it was 4.43% (inactive); in that of `CCC(C)(C#N)N=NC(C)(C#N)CC` (centres undefined), -5.27% (inactive); in that of `O=C(Cl)C(Cl)Cl`, -8.33% (inactive). The same measure, in the same setting: the value for `COP(=O)(OC)O/C(C)=C/C(=O)N(C)C` was -1.04% (inactive). Turning to `CON(C)C(=O)Nc1ccc(Br)c(Cl)c1`, the “viability change, negative = cytotoxic” value was 1.09% (inactive). On the same count and under the same terms, the value for `COc1ccc(C=O)cc1O` was 7.59% (inactive). On the same count and under the same terms, in the case of `CCOC(=O)C(Cl)Cc1cc(-n2nc(C)n(C(F)F)c2=O)c(F)cc1Cl` (centres undefined) it was -0.954% (inactive); in that of `CCN[C@@H](C)Cc1ccccc1`, 1.37% (inactive). On to `O=C1C2CC=CCC2C(=O)N1SC(Cl)(Cl)Cl` (centres undefined), for which the Potency result is “inactive and 48.2 µM (active)”.

For the compound `O=C(Cl)C(Cl)(Cl)Cl`, the “viability change, negative = cytotoxic” value was -1.44% (inactive). On the same count and under the same terms, the value for `CCN(CCO)CCn1c(Cc2ccccc2)nc2c1c(=O)n(C)c(=O)n2C` was 8% [at 35.3 µM] (inactive); that for `CCOC(=O)C(SP(=S)(OC)OC)c1ccccc1` (centres undefined) was -7.02% (inactive); that for `CCOC(=O)NC(C)(C)Cc1ccc(Cl)cc1` was 8.12% [at 35.3 µM] (inactive). Still for that read-out and setting: the value for `C=CCc1cc(OC)c2c(c1)OCO2` was -8.57% (inactive); that for `CN1COCN(Cc2cnc(Cl)s2)/C1=N\[N+](=O)[O-]` was 3.43% (inactive). Same read-out and setting: in the case of `NC(=O)CS(=O)C(c1ccccc1)c1ccccc1` (centres undefined) it was -0.856% [at 35.3 µM] (inactive); in that of `CCCCCCCCSC(=O)Oc1cc(Cl)nnc1-c1ccccc1`, -0.752% (inactive). Regarding `C1CN2CCC1CC2`, the “viability change, negative = cytotoxic” value was -5.52% [at 35.3 µM] (inactive).

As to `ClC1=C(Cl)C2(Cl)C(CBr)CC1(Cl)C2(Cl)Cl` (centres undefined), the “viability change, negative = cytotoxic” value is -2.21% [at 35.3 µM] (inactive). The same measure, in the same setting: the value for `CCC1(c2ccccc2)C(=O)N(COC)C(=O)N(COC)C1=O` was -6.52% [at 35.3 µM] (inactive). On the same count and under the same terms, the value for `NNC(N)=O` was 0.135% (inactive); that for `Cc1cccc2sc3nncn3c12` was 2.06% (inactive).

For `C/C(=N\NC(=O)Nc1cc(F)cc(F)c1)c1ncccc1C(=O)O`, the Potency entry was “inactive”. Regarding `CNC(=O)O/N=C(/CSC)C(C)(C)C`, the “viability change, negative = cytotoxic” value was 10.4% (inactive).

For the compound `COC(=O)c1ccc(CBr)cc1`, the “viability change, negative = cytotoxic” value is -2.18% (inactive). The same measure, in the same setting: in the case of `CCN(CC)C1CCCCC1` it was -15.7% (inactive); in that of `CC(C)(N)Cc1ccccc1Cl`, -1.36% [at 35.3 µM] (inactive). Turning to `CC#Cc1cc(C)nc(Nc2ccccc2)n1`, the “viability change, negative = cytotoxic” value was 2.87% (inactive).

For the compound `CON(C)C(=O)Nc1ccc(Br)cc1`, the “viability change, negative = cytotoxic” value is 15.9% (inactive). Same read-out and setting: the value for `CC1NCCOC1c1ccccc1` (centres undefined) was 6.13% [at 35.3 µM] (inactive).

Test system in the next assay: not listed separately
Put plainly: qHTS assay to identify small molecule agonists of the AP-1 signaling pathway (AID 1159526). Further: on the % scale 0 is the no-effect control and ±100 the full control effect. The following applies: ME-180 (cervical carcinoma) AP-1-bla reporter, beta-lactamase FRET ratio, 5 h; series mostly up to 76.8 µM; activation: at the top concentration.
As to `O=C1CC(=O)NC(=O)N1`, the “activation” value is -4.82% (inactive). Same read-out and setting: in the case of `CC(C)[N+](C)(CCC(C(N)=O)(c1ccccc1)c1ccccc1)C(C)C` it was 0.192% [at 35.3 µM] (inactive). Same read-out and setting: in the case of `S=C=S` it was -2.11% (inactive); in that of `Cn1c(CCCC(=O)O)nc2cc(N(CCCl)CCCl)ccc21`, 24.2% [at 35.3 µM] (inactive).

For `CCSC(=O)Cl`, the “activation” value was 6.15% (inactive).

Turning to `CCC(C)(C#N)N=NC(C)(C#N)CC` (centres undefined), the “activation” value was -4.36% (inactive). The same measure, in the same setting: in the case of `O=C(Cl)C(Cl)Cl` it was 2.81% (inactive); in that of `COP(=O)(OC)O/C(C)=C/C(=O)N(C)C`, 0.0908% (inactive); in that of `CON(C)C(=O)Nc1ccc(Br)c(Cl)c1`, 4.52% (inactive). As for `COc1ccc(C=O)cc1O`, the “activation” value was -1.59% (inactive). `CCOC(=O)C(Cl)Cc1cc(-n2nc(C)n(C(F)F)c2=O)c(F)cc1Cl` (centres undefined): the “activation” value is -4.57% (inactive).

The record behind these values is PubChem BioAssay (Tox21).
